Assay [1] is described as follows: small molecules captured by biotinylated probe aFSTL3 – biochemical, small-molecule microarray, fluorescence 635/667, stem cell growth factor project, primary screen (AID 1064).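 Note: measures binding of the biotinylated anti-FSTL3 antibody to printed compounds.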 As to conditions: higher = more signal.
Assay [2] is described as follows: binders from COS7 lysate, DM2A8 probe, primary screen, torsin A project, cell lysate, small-molecule microarray, fluorescence 635/667 (AID 1065). Conditions: higher = more signal, COS7 lysate expressing mutant human TOR1A.
Assay [3] can be described thus: small molecules captured by biotinylated probe aFGF2 – biochemical, small-molecule microarray, fluorescence 635/667, stem cell growth factor project, primary screen (AID 1067).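 Note: measures binding of biotinylated aFGF2 protein to printed compounds on slides; z-score merges feature fluorescence and signal-to-noise across triplicate slides.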 As to conditions: higher = more signal.
A short description of assay [4]: small molecules captured by biotinylated probe aFGF10 – biochemical, small-molecule microarray, fluorescence 635/667, stem cell growth factor project, primary screen (AID 1071).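 Note: score merges 667 nm spot intensity and signal to noise from triplicate slides.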 Conditions: higher = more signal.
In assay [5] the target is Neurogenic locus notch homolog protein 2 (Homo sapiens) (UniProt Q04721). In words: small molecules binding Notch2 protein – biochemical, small-molecule microarray, 635 nm fluorescence, stem cell growth factors, primary screen (AID 1073). Conditions: higher = more signal.
In assay [6] the target is Pro-neuregulin-1, membrane-bound isoform (Homo sapiens) (UniProt Q02297). The experiment in a line: small molecules binding neuregulin-1 protein – biochemical, small-molecule microarray, fluorescence 635/667, psychiatric disease protein project, primary screen (AID 1075).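 Note: score combines 667 nm spot fluorescence with signal to noise.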 Conditions: NRG1 binding, 635 nm fluorescence, higher = more signal.
Assay [7] relates to Neuregulin-1 EGF-like domain. In words: small molecules binding NRG1 EGF domain – biochemical, small-molecule microarray, 635 nm fluorescence, primary screen (AID 1081).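 Note: binding of the protein to compounds printed on small-molecule microarray slides.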 Conditions: higher = more signal.
The nature of assay [8]: FRG1 expression reporter modulators in myotubes – cell-based, C2C12 myotubes, firefly/Renilla luciferase, luminescence, FRG1 inhibition for FSHD, primary screen (AID 1084). Conditions: FRG1 promoter luciferase, higher = more signal, called active from +8 up or from −8 down.
The nature of assay [9]: small molecules captured by biotinylated probe aFST – biochemical, small-molecule microarray, fluorescence 635/667, stem cell growth factor project, primary screen (AID 1086).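 Note: score merges 667 nm fluorescence with signal-to-noise of each printed compound spot.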 As to conditions: higher = more signal.
A short description of assay [10]: binders of probe aHhip on microarray, primary screen, stem cell growth factor project, biochemical, small-molecule microarray, fluorescence 635/667 (AID 1087).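 Note: score merges spot fluorescence at 667nm with spot signal to noise ratio.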 Conditions: higher = more signal.
The subject of assay [11] is PRMT1 (protein arginine N-methyltransferase 1). In words: small molecules binding arginine methyltransferase PRMT1 – biochemical, small-molecule microarray, 635 nm fluorescence, primary screen (AID 1088).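 Note: binding of Prmt1 protein to compounds spotted on small-molecule microarray slides.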 Conditions: higher = more signal.
Assay [12] in a line: growth effects on S. cerevisiae YJM789 – YJM789 clinical isolate, OD600, 24 h, basal, primary screen (AID 1089).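 Note: growth of clinical yeast isolate S. cerevisiae YJM 789 seeded 1000 cells per well; test concentration not given here.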 As to conditions: higher = more signal, called active from +8 up or from −8 down.
Assay [13] in a line: S. pombe growth modifiers, basal conditions – strain 972, OD600, 24 h, no modulator, primary screen (AID 1090).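 Note: basal condition with compound alone and no growth modifier present; test concentration not given here.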 As to conditions: S. pombe 972 growth, higher = more signal, called active from +8 up or from −8 down.
Assay [14] is described as follows: budding yeast growth modifiers under rapamycin – strain BY4716, OD600, 96 h, primary screen (AID 1091). Note: test concentration not given here. As to conditions: S. cerevisiae BY4716 + rapamycin, higher = more signal, called active from +8 up or from −8 down.
The target of assay [15] is Torsin-1A-interacting protein 2 (Homo sapiens) (UniProt Q8NFQ8). The experiment in a line: small molecules binding lysate-expressed LULL1 – cell lysate, human LULL1 lysate, 635/667 nm fluorescence, primary screen (AID 1092).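 Note: score merges per-feature 667 nm fluorescence with signal-to-noise.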 As to conditions: small-molecule microarray, hLULL1 lysate binding, 635 nm fluorescence; higher = more signal.
The nature of assay [16]: optical density change of DRC41 E. coli – strain DRC41, OD650, 24 h, E. coli filamentation project, primary screen (AID 1093).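 Note: MC1000 strain lacking acrAB efflux and sulA so SOS filamentation is blocked; test concentration not given here.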 As to conditions: E. coli DRC41 growth, higher = more signal, called active from +8 up or from −8 down.
Assay [17] in a line: probe aLefty2 binding to arrayed compounds – biochemical, biotinylated probe, 635/667 nm fluorescence, primary screen (AID 1094).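 Note: score merges spot fluorescence near 667 nm with spot signal-to-noise ratio.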 Conditions: small-molecule microarray, higher = more signal.
Assay [18] has as its system Noggin (protein binding on small-molecule microarray). The experiment in a line: small molecules binding Noggin protein – biochemical, 635/667 nm fluorescence, primary screen (AID 1095).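 Note: score merges 667 nm feature fluorescence with signal to noise over triplicate slides.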 Conditions: 635 nm fluorescence, higher = more signal.
The target of assay [19] is Neurogenic locus notch homolog protein 3 (Homo sapiens) (UniProt Q9UM47). The experiment in a line: small molecules binding NOTCH3 protein – biochemical, 635/667 nm fluorescence, primary screen (AID 1096). Conditions: small-molecule microarray, 635 nm fluorescence, higher = more signal.
Assay [20] is described as follows: probe aEGFR binding to arrayed compounds – biochemical, biotinylated probe, 635/667 nm fluorescence, primary screen (AID 1097).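 Note: probe is a biotinylated anti-EGFR antibody binding compounds printed on slides; score combines fluorescence near 667 nm and signal to noise of each spot.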 As to conditions: small-molecule microarray, higher = more signal.

Results on five compounds are retold here after PubChem BioAssay.

Molecules are shown by their SMILES. Activity calls are given as the source filed them.

Pro-neuregulin-1, membrane-bound isoform (Homo sapiens), sequence (Q02297 whole entry, looked up, the tested form may be a part, canonical isoform): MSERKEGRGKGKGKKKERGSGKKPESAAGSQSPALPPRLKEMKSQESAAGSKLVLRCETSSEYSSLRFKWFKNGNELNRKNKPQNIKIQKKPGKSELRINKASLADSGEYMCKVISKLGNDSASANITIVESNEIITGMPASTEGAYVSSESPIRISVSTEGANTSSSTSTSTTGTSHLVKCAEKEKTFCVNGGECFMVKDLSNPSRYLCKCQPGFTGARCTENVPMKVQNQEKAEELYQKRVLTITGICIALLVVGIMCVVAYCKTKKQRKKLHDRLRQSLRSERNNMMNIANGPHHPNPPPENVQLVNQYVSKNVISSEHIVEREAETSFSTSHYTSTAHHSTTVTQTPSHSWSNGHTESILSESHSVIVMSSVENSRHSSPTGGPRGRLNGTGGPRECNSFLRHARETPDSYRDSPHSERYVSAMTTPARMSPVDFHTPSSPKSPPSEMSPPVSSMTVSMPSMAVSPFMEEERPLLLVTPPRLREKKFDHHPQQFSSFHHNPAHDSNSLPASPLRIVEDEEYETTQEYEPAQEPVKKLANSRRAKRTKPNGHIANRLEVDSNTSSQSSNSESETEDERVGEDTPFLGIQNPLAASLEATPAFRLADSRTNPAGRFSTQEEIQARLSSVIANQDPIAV
Torsin-1A-interacting protein 2 (Homo sapiens), sequence (Q8NFQ8 whole entry, looked up): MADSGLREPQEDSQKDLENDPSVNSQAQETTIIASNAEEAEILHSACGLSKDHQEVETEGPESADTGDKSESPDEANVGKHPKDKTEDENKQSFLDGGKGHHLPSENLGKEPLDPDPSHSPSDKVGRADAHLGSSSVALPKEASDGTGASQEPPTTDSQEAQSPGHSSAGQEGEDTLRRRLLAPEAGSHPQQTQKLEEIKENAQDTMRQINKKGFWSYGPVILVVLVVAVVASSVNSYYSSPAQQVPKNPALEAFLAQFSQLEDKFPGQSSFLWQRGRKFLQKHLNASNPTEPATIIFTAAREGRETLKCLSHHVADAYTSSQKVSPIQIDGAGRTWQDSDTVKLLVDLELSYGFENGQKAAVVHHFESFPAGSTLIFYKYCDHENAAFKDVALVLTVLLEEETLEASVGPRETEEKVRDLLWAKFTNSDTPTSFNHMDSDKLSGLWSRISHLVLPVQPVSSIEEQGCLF
Neurogenic locus notch homolog protein 2 (Homo sapiens), sequence (Q04721 whole entry, looked up, canonical isoform): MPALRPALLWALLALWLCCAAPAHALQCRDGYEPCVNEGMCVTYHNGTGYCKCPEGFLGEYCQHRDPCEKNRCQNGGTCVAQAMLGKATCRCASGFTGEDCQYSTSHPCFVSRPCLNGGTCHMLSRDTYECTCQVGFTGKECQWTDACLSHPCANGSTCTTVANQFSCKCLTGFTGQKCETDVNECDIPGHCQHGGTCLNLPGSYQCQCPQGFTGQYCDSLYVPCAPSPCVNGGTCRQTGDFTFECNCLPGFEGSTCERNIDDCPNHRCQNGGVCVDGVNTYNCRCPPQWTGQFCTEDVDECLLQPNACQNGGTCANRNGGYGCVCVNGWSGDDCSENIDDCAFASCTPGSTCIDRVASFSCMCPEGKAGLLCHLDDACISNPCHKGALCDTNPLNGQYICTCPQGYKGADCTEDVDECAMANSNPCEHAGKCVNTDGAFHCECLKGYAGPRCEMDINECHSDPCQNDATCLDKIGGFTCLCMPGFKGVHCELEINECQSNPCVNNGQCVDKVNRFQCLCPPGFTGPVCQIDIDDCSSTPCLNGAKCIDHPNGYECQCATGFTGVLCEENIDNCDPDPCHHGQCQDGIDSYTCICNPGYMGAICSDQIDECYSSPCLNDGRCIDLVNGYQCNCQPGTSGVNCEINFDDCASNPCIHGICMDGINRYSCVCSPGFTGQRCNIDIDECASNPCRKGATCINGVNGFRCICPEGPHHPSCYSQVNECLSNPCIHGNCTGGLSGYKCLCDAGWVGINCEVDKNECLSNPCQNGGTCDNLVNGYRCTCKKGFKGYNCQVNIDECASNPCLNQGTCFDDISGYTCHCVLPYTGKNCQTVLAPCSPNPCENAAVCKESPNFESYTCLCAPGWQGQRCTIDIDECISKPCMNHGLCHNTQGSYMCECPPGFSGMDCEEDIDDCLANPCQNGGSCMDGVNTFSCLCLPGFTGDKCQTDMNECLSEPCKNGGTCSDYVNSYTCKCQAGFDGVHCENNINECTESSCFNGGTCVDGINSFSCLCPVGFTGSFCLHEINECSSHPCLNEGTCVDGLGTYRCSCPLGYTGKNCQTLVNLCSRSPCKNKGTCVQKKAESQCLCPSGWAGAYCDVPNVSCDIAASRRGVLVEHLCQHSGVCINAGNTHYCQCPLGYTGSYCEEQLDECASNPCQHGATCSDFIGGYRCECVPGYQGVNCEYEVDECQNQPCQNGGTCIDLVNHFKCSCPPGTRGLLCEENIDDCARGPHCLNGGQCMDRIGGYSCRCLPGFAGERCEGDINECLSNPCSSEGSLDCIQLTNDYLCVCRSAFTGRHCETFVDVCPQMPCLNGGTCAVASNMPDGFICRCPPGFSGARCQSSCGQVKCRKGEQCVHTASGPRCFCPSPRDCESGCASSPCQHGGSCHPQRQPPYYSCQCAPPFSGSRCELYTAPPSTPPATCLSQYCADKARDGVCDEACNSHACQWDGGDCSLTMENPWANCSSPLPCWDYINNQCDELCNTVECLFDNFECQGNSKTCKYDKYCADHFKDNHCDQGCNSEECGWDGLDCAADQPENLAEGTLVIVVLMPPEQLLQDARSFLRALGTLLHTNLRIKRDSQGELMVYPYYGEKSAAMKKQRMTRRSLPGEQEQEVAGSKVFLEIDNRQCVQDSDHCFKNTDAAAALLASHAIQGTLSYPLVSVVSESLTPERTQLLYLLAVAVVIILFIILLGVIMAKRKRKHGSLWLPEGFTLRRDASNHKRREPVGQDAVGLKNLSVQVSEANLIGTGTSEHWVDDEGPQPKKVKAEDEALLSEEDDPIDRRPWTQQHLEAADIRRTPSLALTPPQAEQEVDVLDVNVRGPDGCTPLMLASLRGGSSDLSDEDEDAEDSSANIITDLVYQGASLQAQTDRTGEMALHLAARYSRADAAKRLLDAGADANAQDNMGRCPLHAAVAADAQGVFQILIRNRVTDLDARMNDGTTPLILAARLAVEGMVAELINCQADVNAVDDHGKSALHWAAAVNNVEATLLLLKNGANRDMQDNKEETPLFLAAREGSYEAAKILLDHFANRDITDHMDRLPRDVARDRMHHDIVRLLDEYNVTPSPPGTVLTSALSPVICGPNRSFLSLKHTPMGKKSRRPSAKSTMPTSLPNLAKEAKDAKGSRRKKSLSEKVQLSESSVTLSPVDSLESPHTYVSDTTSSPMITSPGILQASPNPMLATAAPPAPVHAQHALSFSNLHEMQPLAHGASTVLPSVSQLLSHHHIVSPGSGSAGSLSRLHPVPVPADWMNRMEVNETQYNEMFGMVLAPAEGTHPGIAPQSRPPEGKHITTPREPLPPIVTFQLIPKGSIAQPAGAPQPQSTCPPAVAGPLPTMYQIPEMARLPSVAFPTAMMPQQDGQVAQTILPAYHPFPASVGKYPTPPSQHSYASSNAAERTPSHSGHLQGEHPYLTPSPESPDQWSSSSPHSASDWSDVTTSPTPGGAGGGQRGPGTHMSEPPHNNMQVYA

As to `O=C(NCc1ccccc1)[C@]1(CCS(=O)(=O)c2ccccc2)N=C(c2ccc(OCCCO)cc2)O[C@@H]1c1ccccc1`, the composite z-score in [1] was 0.0169; in assay [2], 0.938; in assay [3] it was 0.0485; in [4] it was 1.05; in [5] it was 1.68; in [6], 1.48. The composite z-score in [7] was 1.18; in assay [9], 1.31; in [10], -0.378; in assay [11] it was 1.57; in assay [15], 1.78; in assay [17] it was -0.0552. For the same compound, the composite z-score in [18] was found to be 0.204; in assay [19], 1.07; in assay [20], 0.219. Also, the z-score in assay [8] was -2.35 (inactive); in assay [12], 0.63 (inactive); in assay [13], 0.194 (inactive); in [14], 36.9 (active); in assay [16], 0.887 (inactive).

As to `COCCOC(=O)N1C(=O)[C@@]2(c3cc(C#CCNC(N)=O)ccc31)[C@H](c1ccc(OCCO)cc1)N1[C@H](c3ccccc3)[C@H](c3ccccc3)OC(=O)[C@H]1[C@@H]2C(=O)N1CCc2cc(OC)c(OC)cc2C1`, the composite z-score in assay [1] was 0.187; in assay [2], -0.0389; in [3], -0.051; in [4] it was 0.164; in [5] it was 0.638; in assay [6], 0.156. In addition, the composite z-score in assay [7] was 0.371; in assay [9], 0.883; in assay [10] it was 0.327; in assay [11] it was 0.993; in [15], 0.816; in [17], -0.0555. The composite z-score in assay [18] is 1.04; in assay [19], 0.983; in assay [20], -0.0007. Further, the z-score in [8] is 1.08 (inactive); in assay [12], 1.46 (inactive); in assay [13], 1.41 (inactive); in assay [14] it was 4.56 (inactive); in assay [16], 0.196 (inactive).

Regarding `O=C1OCCC=C[C@H]2OC34C=CCN(Cc5ccccc5)C(=O)[C@H]3N(CCCCCCO)C(=O)[C@@H]4C12` (stereo not given in full), the composite z-score is 0.359 in assay [1]; -1.01 in assay [2]; -0.196 in assay [3]; -0.384 in assay [4]; -0.91 in [5]; 1.88 in [6]. The composite z-score is 0.92 in [7]; -0.26 in assay [9]; -0.621 in assay [10]; 0.831 in assay [11]; 3.21 in [15]; -0.42 in assay [17]. The composite z-score was -0.485 in assay [18], 0.127 in [19] and -0.309 in [20]. The z-score in [8] is -0.386 (inactive); in [12], 0.104 (inactive); in assay [13] it was -0.0853 (inactive); in assay [14], -0.0696 (inactive); in assay [16], 0.801 (inactive).

Consider `COCCOC(=O)N1C(=O)[C@@]2(c3cc(C#CCCO)ccc31)[C@H](c1ccc(O)cc1)N1[C@H](c3ccccc3)[C@H](c3ccccc3)OC(=O)[C@H]1[C@@H]2C(N)=O`, for which the composite z-score is 1.04 in [1]; 0.751 in assay [2]; -0.0173 in [3]; 0.203 in assay [4]; -0.982 in assay [5]; 1.08 in assay [6]. Further, the composite z-score in assay [7] was determined as 1.42; in [9], 0.102; in assay [10], 0.113; in assay [11], 1.14; in assay [15], 1.51; in assay [17], 0.0002. The composite z-score in [18] is -0.243; in assay [19], 0.213; in [20], -0.178. In addition, the z-score is -0.966 (inactive) in [8]; 0.253 (inactive) in [12]; 0.479 (inactive) in assay [13]; 0.418 (inactive) in assay [14]; -0.834 (inactive) in [16].

On to `COC(=O)[C@@]1(Cc2ccccc2)N=C(c2ccc(OCCCO)cc2)O[C@H]1c1ccccc1N=[N+]=[N-]`, for which the composite z-score in [1] was 0.454; in assay [2] it was 2.86; in [3], -0.0667; in assay [4], 0.123; in assay [5] it was 0.784; in assay [6] it was 0.657. Also, the composite z-score is 1.33 in [7]; 0.0183 in assay [9]; -0.201 in assay [10]; 1.49 in [11]; 1.35 in [15]; 0.0484 in assay [17]. For the same compound, the composite z-score is 0.884 in assay [18], 0.802 in assay [19] and -0.0953 in assay [20]. The z-score in [8] is 3.69 (inactive); in [12], 0.288 (inactive); in assay [13], -2.2 (inactive); in assay [14], 5.8 (inactive); in assay [16], 0.319 (inactive).
